Test [1] in a line: qHTS assay to identify small molecule antagonists of the estrogen receptor alpha (ER-alpha) signaling pathway using the BG1 cell line in the presence of 0.1 nM 17-beta-estradiol - cell viability counter screen (AID 1259241). Further: nearly all actives have a fitted effect of over 40% in size. Further: potency means the concentration at half of the fitted maximal effect. An outline of the steps: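 Following 5 days in phenol red-free medium with charcoal-stripped serum, VM7Luc4E2 cells received test compounds alongside 0.1 nM 17beta-estradiol (final) at 37C for 22 hr. Live cells were then quantified via protease-substrate fluorescence.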
On the technique in general: qHTS replaces the single test concentration by a dilution series.

Test [2] is described as follows: qHTS assay to identify small molecule antagonists of the androgen receptor (AR) signaling pathway using the MDA cell line in the presence of 0.5 nM R1881 - cell viability counter screen (AID 1259242). Further: nearly all actives have a fitted effect of over 45% in size. Further: potency means the concentration at half of the fitted maximal effect. The gist of the method: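 Viability of MDA-kb2 cells was multiplexed with the luciferase AR readout; after 16 hr with compounds and R1881 at 0.5 nM final, CellTiter-Fluor fluorescence was recorded.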

Test [3] concerns the target Androgen receptor (Homo sapiens) (UniProt P10275). Put plainly: qHTS assay to identify small molecule antagonists of the androgen receptor (AR) signaling pathway using the MDA cell line in the presence of 0.5 nM R1881 (AID 1259243). Further: nearly all actives have a fitted effect of over 50% in size. Further: potency means the concentration at half of the fitted maximal effect. An outline of the steps:
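Reporter cells cultured without CO2 receive test chemicals, then 0.5 nM R1881 final; after 16 hr at 37C, ONE-Glo is added and light output recorded.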

Test [4] in a line: qHTS assay to identify small molecule HDAC inhibitors - cell viability counter screen (AID 1259365). Further: nearly all actives have a fitted effect of over 50% in size. Further: potency means the concentration at half of the fitted maximal effect. An outline of the steps: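 HCT-116 wild-type, overnight attachment; 2hr drug exposure, 37C; CellTiter-Glo luminescent ATP readout after 30min RT.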
A short description of test [5]: qHTS assay to identify small molecule agonists of the sonic hedgehog signaling (Shh) pathway - cell viability counter screen (AID 1259366). Further: nearly all actives have a fitted effect of over 50% in size. Further: potency means the concentration at half of the fitted maximal effect. The gist of the method: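 Compounds in DMSO were pin-transferred onto 3T3 Gli1-Luc cells that had settled 4hr; plates then stood 24hr at 37C and 5% CO2. One hour before the end, CellTiter-Fluor was added and fluorescence recorded.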

Test [6] in a line: qHTS assay to identify small molecule antagonists of the sonic hedgehog signaling (Shh) pathway - cell viability counter screen (AID 1259367). Further: nearly all actives have a fitted effect of over 55% in size. Further: potency means the concentration at half of the fitted maximal effect. The gist of the method: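 Cells: 3T3 Gli1-Luc, 2,000/well, 4 hr pre-incubation. Compounds in DMSO, then conditioned medium. Incubation 24 hr, 37C, 5% CO2. CellTiter-Fluor at 23 hr, 1 hr, fluorescence.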
A short description of test [7]: qHTS assay to identify small molecule agonists of the sonic hedgehog signaling (Shh) pathway (AID 1259368; calls by dose curve;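 further: NIH/3T3-derived 3T3Gli1-Luc cells carrying a stable Gli1-driven firefly luciferase reporter; series mostly up to about 92 µM; nearly all actives have a fitted effect of over 15% in size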). The gist of the method: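 A Gli1 transcriptional response element controlled firefly luciferase in 3T3Gli1-Luc cells. Compounds and a positive control were added 4 hr after plating, and cells were incubated a further 24 hr at 37 C before luminescence detection.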

Test [8] in a line: qHTS assay to identify small molecule HDAC inhibitors (AID 1259364). Further: potency means the concentration at half of the fitted maximal effect.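 Further: wild-type HCT-116 cells with endogenous class I/II HDAC activity; nearly all actives have a fitted effect of over 45% in size.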 The gist of the method: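 Read-out: luminescence of HDAC-Glo I/II reagent, 30 min RT, reflecting class I/II deacetylase activity in whole HCT-116 cells pre-exposed 2 h to DMSO-dissolved compounds.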
Test [9] can be described thus: qHTS assay to identify small molecule phospholipidosis (PLD) inducers (AID 1259344; active means well fitted curve in the direction sought with a large enough effect; an effect the other way counts as inactive or inconclusive). An outline of the steps: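 Phospholipidosis is scored by imaging LipidTOX-stained pits in HepG2 cells exposed to compound for 24 h at 37 C; pit counts and integrated intensities per well and per cell serve as outputs.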
For test [10], the target named is Estrogen receptor (Homo sapiens) (UniProt P03372). The test is described as follows: qHTS assay to identify small molecule antagonists of the estrogen receptor alpha (ER-alpha) signaling pathway using the BG1 cell line in the presence of 0.1 nM 17-beta-estradiol (AID 1259244). Further: nearly all actives have a fitted effect of over 50% in size. Further: potency means the concentration at half of the fitted maximal effect. An outline of the steps: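 Estradiol at 0.1 nM (final) stimulates the endogenous ER-alpha of VM7Luc4E2 cells carrying an ERE-driven luciferase; compounds are co-incubated 22 h at 37C and luciferase output quantified by luminescence.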
Chain of Estrogen receptor (Homo sapiens) (P03372 whole entry, looked up): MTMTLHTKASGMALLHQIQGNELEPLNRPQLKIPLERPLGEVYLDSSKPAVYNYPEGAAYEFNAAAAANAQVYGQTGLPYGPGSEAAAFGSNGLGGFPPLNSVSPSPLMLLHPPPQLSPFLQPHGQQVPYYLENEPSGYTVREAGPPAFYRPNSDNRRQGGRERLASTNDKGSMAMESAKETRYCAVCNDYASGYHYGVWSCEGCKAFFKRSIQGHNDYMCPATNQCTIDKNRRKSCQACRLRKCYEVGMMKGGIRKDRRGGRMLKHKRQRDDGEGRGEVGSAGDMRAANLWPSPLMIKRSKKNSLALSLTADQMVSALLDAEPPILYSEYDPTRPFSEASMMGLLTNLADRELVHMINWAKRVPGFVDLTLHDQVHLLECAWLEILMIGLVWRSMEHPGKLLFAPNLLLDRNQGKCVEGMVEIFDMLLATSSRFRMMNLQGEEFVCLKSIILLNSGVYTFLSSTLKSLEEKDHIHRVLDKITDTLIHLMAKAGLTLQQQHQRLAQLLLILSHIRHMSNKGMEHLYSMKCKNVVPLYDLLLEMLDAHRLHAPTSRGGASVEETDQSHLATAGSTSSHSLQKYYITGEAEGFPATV

Where “and” joins values, the source holds several entries; their conditions need not be identical. Identical values can stand only once. Values without a mark were called inactive. Results filed as inconclusive are left out. Calls of active or inactive are those of the source. Unless noted, the call rests on the fitted dose curve; in most records, active means well fitted curve in the direction sought with a large enough effect in the repeat runs; inconclusive means weak or mixed curves; inactive means no such curve, though single readings can be large; an effect the other way counts as inactive or inconclusive.

Chain of Androgen receptor (Homo sapiens) (P10275 whole entry, looked up): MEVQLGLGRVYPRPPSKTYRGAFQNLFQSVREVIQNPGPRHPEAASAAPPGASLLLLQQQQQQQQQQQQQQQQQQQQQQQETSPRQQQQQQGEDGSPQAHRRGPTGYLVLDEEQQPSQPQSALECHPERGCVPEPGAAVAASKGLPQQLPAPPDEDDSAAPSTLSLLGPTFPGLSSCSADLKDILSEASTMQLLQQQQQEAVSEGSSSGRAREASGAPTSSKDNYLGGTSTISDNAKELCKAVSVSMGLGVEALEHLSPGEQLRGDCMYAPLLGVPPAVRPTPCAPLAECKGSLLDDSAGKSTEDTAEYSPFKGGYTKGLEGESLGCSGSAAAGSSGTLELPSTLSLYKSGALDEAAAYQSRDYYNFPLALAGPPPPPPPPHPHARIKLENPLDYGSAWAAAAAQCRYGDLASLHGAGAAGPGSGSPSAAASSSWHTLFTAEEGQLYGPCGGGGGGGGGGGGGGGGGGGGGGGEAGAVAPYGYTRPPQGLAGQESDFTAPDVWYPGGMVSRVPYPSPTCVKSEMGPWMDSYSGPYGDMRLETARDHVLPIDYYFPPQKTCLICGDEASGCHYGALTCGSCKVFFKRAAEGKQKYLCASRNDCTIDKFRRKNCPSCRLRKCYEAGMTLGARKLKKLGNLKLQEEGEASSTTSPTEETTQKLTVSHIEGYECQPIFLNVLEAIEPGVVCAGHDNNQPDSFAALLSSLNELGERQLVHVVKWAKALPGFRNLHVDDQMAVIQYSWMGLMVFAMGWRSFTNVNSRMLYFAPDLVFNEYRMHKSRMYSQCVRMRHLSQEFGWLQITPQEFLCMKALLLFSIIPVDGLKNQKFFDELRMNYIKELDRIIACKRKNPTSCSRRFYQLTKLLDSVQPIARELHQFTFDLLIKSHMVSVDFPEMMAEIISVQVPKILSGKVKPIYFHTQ

Take `N#CSCSC#N`: the Potency is 70.1 µM (active) in test [1]; 62.5 µM (active) in test [2]; 49.6 µM (active) in test [3]; 11.1 µM (active) and 6.79 µM (active) in test [5]; 12.5 µM (active) and 13.5 µM (active) in test [6]. The Potency result in test [4] and in [7] was “inactive” throughout.
Regarding `CC(=O)/C=C/c1ccc2c(c1)OCO2`, the Potency result in test [1], in test [2] and in [4] was “inactive” each time. Also, the Potency is 68.9 µM (active) in test [3] and 27.4 µM (active) in test [8].
`CN(C)CCc1c[nH]c2ccc(O)cc12`: the Potency result in test [1], in [2], in [3], in [9], in test [8] and in test [4] was “inactive” in each case. In [7], the Potency result was “inactive”. Besides, in [6], the Potency was 59.7 µM (active).
Take `O=C1C=CC(=O)c2ccccc21`: the Potency in test [1] is 19.3 µM (active); in [2], 30.6 µM (active); in test [3] it was 19.3 µM (active); in test [10], 10.9 µM (active); in [4] it was 48.6 µM (active); in [5] it was 12.2 µM (active). Moreover, the Potency in test [6] was 15.4 µM (active).
As to `C[C@]12Cc3nonc3C[C@@H]1CC[C@@H]1[C@@H]2CC[C@@]2(C)[C@H]1CC[C@]2(C)O`, the Potency entry in test [1], in test [2], in test [8], in test [4], in test [6] and in test [7] was “inactive” each time. Moreover, the Potency in [3] is 21.1 µM (active).
Regarding `CCCCOP(=O)(CCCC)OCCCC`, the Potency result in [1], in [2], in test [3], in [8], in test [4] and in [5] was “inactive” each time. The Potency result in [6] and in test [7] was “inactive” in each case.
In the case of `CCOP(=O)(NC(C)C)Oc1ccc(SC)c(C)c1` (centres undefined), the Potency entry in test [1], in test [2], in [8], in [4], in test [5] and in [7] was “inactive” throughout. Moreover, the Potency in test [3] is 27.3 µM (active).
Take `C=CC(=O)OCC(COC(=O)C=C)(COC(=O)C=C)COC(=O)C=C`: the Potency is 19.3 µM (active) in [1]; 13.7 µM (active) in [2]; 4.33 µM (active) in test [3]; 15.4 µM (active) in test [10]; 5.45 µM (active) in test [5]; 7.7 µM (active) in [6]. The Potency result in [8] and in test [7] was “inactive” throughout.
In the case of `CC(=O)C(Cl)(Cl)Cl`, the Potency in test [1] was 20.9 µM (active); in test [2] it was 14.8 µM (active); in test [3], 9.35 µM (active); in [5], 20.9 µM (active); in [6], 16.6 µM (active). Also, the Potency result in test [8], in [4] and in test [7] was “inactive” each time.
For `COc1ccc(/C(=C/C(=O)N2CCOCC2)c2ccc(Cl)cc2)cc1OC`, the Potency result in test [1], in test [2], in test [8], in test [4], in [5] and in test [7] was “inactive” throughout. The Potency in test [3] was 1.54 µM (active).
Turning to `Cc1cccc(OP(=O)(Oc2cccc(C)c2)Oc2cccc(C)c2)c1`, the Potency result in test [1], in [2], in test [3], in test [8], in test [4] and in [5] was “inactive” each time. Besides, the Potency result in test [6] and in test [7] was “inactive” throughout.
With `CCC[CH2][Sn]([CH2]CCC)([CH2]CCC)[O]C(=O)c1ccccc1`, the Potency is 21.7 µM (active) in test [1]; 1.54 µM (active) in test [2]; 0.486 µM (active) in test [10]; 19.3 µM (active) in [4]; 0.686 µM (active) in test [5]; 0.864 µM (active) in test [6]. Besides, the Potency entry in test [8] and in [7] was “inactive” each time.
On to `Cc1cc(C)c(C2=C(OC(=O)CC(C)(C)C)C3(CCCC3)OC2=O)c(C)c1`, for which the Potency result in test [1], in [2], in test [10], in test [8], in [4] and in test [5] was “inactive” throughout. Further, the Potency result in test [6] and in [7] was “inactive” each time.
Regarding `SCc1ccco1`, the Potency entry in test [1], in test [2], in test [10], in test [8], in test [4] and in [5] was “inactive” throughout. In addition, the Potency result in test [6] and in test [7] was “inactive” throughout.
With `ClC1=C(Cl)[C@]2(Cl)[C@H]3[C@H]([C@H]4C=C[C@H]3C4)[C@@]1(Cl)C2(Cl)Cl`, the Potency result in test [1], in test [2], in [10], in test [8], in test [4] and in test [5] was “inactive” throughout. Further, the Potency entry in [6] and in [7] was “inactive” in each case.
As to `CCOC(=O)OC1=C(c2cc(C)ccc2C)C(=O)NC12CCC(OC)CC2` (centres undefined), the Potency entry in [1], in test [2], in test [10], in test [8], in [4] and in [5] was “inactive” throughout. Besides, the Potency result in test [6] and in test [7] was “inactive” each time.
On to `O=c1c(C2CC(c3ccc(-c4ccc(Br)cc4)cc3)Cc3ccccc32)c(O)sc2ccccc12` (centres undefined), for which the Potency result in [1], in [2], in test [8], in test [4], in [5] and in [6] was “inactive” throughout. Moreover, the Potency entry in [7] is “inactive”. Besides, in [10], the Potency is 13.3 µM (active).
Regarding `CS(=O)(=O)c1ccc(C(=O)C2C(=O)CCCC2=O)c([N+](=O)[O-])c1`, the Potency entry in test [1], in [2], in test [10], in [9], in [8] and in test [4] was “inactive” throughout. Besides, the Potency result in test [5] and in test [7] was “inactive” each time.
As for `C[C@]12CC[C@H]3[C@@H](CCC4=CC(=O)CC[C@@]43C)[C@@H]1CC[C@@H]2O`, the Potency entry in test [1], in [2], in test [10], in test [8], in [4] and in test [5] was “inactive” each time. Moreover, the Potency result in test [6] and in test [7] was “inactive” in each case.

(Values after PubChem BioAssay (Tox21).)
